In the OligoGym collection:

Molecular target: ANKRD53
Assay: pooled miR-30 sensor sort-seq; sequence = guide strand
Details: shRNA
Also: reference of the scale not given here.

Sequence | sensor-assay potency score (higher = more potent)
TTGACCTTGATACTCAATCAGG | -0.673
TCTGATAGCAGCTTCTCTGAGA | -0.337
TGATAGTAGAGAAATGTCCTGC | 0.127
TTCATCGAATGTGTCACGCAGG | -0.608

Molecular target: ANTXR1
Assay: as above
Details: shRNA

Sequence | sensor-assay potency score (higher = more potent)
TTGAGTTTCTTACCACACCAGG | -1.02
TTTTCCATCAGTAAACACCTGC | 0.177
TGTCTCTACACTGTGAGCCTGG | -0.327
TTATTGATTAAACAGATCCAGA | -1.04
TAAAGTGAGTGAATGAAGCTGG | 0.662
TTCTCATTGAGTGTGACCGAGT | -0.633
TTGTATACACACACATGCCTTA | -0.352
TTGGAGAGTACCACTTCCGGGG | -0.563
TTATATTCTGCCTTGTTCCAGA | -0.0343
TTGATAATCACAGTGCAGCAGA | -0.3
TCATTGATCTTGAAGCTGCAGA | -0.552

Molecular target: ANXA11
Assay: as above
Details: shRNA

Sequence | sensor-assay potency score (higher = more potent)
ATGCTCTTCTCAATGTCCCGGC | -0.72
TTCATCAGTGCCAACCCCCTTG | 0.00983
ATCTTCAGCAGAATCTTCCGGT | 0.075
TCTTGAGACATTTCACCACGGC | -0.11
TATCTCATAAATGTCAAAGAGG | -1.14
TCCGCTTATACTCTGATCTGAT | -0.656
TAGGATCTGCTGCCGCTGCTTG | -0.946
TTCTGCTTTGTAGGCTCTGTTT | -1.4
ATACTCTGATCTGATGTCCAGG | -0.494
TCGTGGTACAGCGACTTGCCGT | -1.23
TATTCTTGAGACATTTCACCAC | 0.412
TATTTTAGCAGCAAGAGGCTGT | 0.315
TCTAGGACGGTGAATCTCGGGG | -0.586
TAAATGTCAAAGAGGACTGGGG | -0.276
TTGAAAACTGCTACCAGGTGGG | -0.0336
TCTGATGTCCAGGAGGTCGGTC | -0.593
TTGAACTTGGACTCGTCTGTTC | -0.177
TATACTCTGATCTGATGTCCAG | -0.656
TTGAACTGCCCCGCATAGGTGG | -0.724
TTTGATCAAATCCTTGCCGTAA | -0.559
TTAGAAACAGACATTCTTTTGG | 0.574
TTTAATTCTCGGATGTGCTCAT | 0.906

Molecular target: ANXA5
Assay: as above
Details: shRNA

Sequence | sensor-assay potency score (higher = more potent)
AACAGATCAATCTCACTCCTGG | -0.0547
TTTCATTTGTTCCAGCTCCCTT | -0.639
TACTTGTCAAACACCTTTCTCA | 0.224
